These results are taken from PubChem BioAssay (NCATS).

The structures appear in SMILES notation. Records with an inconclusive call do not appear. Values without a mark were called inactive. The source made the active and inactive calls. The call rests on the fitted dose curve. Peptide text beside a SMILES is read from it. A value given as a limit tells only on which side of the number the result lay.
Potency means the concentration at half of the fitted maximal effect.

This test can be described thus: Cell Viability - SK-N-SH (AID 435).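 Further: compound exposure lasted 40 h at 37 °C.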 As to conditions: SK-N-SH neuroblastoma cell viability qHTS. From the text: NIH Chemical Genomics Center [NCGC]
NIH Molecular Libraries Screening Centers Network [MLSCN]
National Institutes of Environmental Health Sciences [NIEHS]
National Toxicology Program [NTP]
We have developed a 1536-well cell-based assay for quantitative high throughput screening (qHTS) against a number of cell lines to determine in vitro cytotoxicity of small molecules. This particular assay uses the SK-N-SH cell line which is derived from human neuroblastoma.
NCGC Assay Protocol Summary:
The CellTiter-Glo luminescent cell viability assay (Promega) is a homogeneous method to measure the number of viable cells in culture. The end point readout of this assay is based on quantitation of intracellular ATP, an indicator of metabolic activity, using the luciferase reaction. Luciferase catalyzes the oxidation of beetle Luciferin to oxyluciferin and light in the presence of ATP. The luminescent signal is proportional to amount of ATP present.
Using the CellTiter-Glo luminescent cell viability assay, the amount of cellular ATP was measured in the SK-N-SH cell line with complete culture medium following compound treatment for 40 hours. The assay was performed in opaque white Kalypsys 1536-well plates. In the screen, tamoxifen and doxorubicin were used as positive controls. Library compounds were measured for their ability to cause acute toxicity in the cell line, as reflected by a decrease in intracellular ATP levels, in a concentration-dependent manner. Data were normalized to the controls for basal activity (DMSO only) and 100% inhibition (100 uM tamoxifen). AC50 values were determined from concentration-response data modeled with the standard Hill equation.
qHTS protocol fo CellTiter Glo SK-N-SH cellular assay
[Step] [Parameter] [Value] [Description]
1. Reagent; 5 uL; 1500 SK-N-SH cells/well
2. Time; 5 hr; 37 °C incubation
4. Controls; 23 nL; Tamoxifen 0.34 uM to 100 uM & Doxorubicin 0.02 nM to 100 uM
5. Time; 40 hr; 37 °C incubation
6. Reagent; 5 uL; CellTiter Glo reagent
7. Time; 20 min; Room Temperature
8. Detection; Luminescence; Viewlux plate reader
Keywords: cell viability, cytotoxicity, SK-N-SH cell line, luminescence, NTPHTS, NTPHTS_NCGC, NIEHS, EPA, DSSTox, MLSMR, MLSCN, NIH Roadmap, qHTS, NCGC
On the technique in general: Quantitative high-throughput screening tests each substance at several concentrations.
Regarding `CCCCC(CC)COC(=O)C(C#N)=C(c1ccccc1)c1ccccc1` (stereo not drawn), the Potency was greater than 92 µM.

Consider `Nc1ccc(S(N)(=O)=O)cc1`, for which the Potency is greater than 92 µM.

With `COc1c2occc2cc2ccc(=O)oc12`, the Potency was greater than 92 µM.

For `c1ccc2[nH]c(-c3cscn3)nc2c1`, the Potency was greater than 92 µM.

Regarding `CCCc1cc(=O)[nH]c(=S)[nH]1`, the Potency was greater than 92 µM.

For the compound `CC(=O)Nc1ccc(O)cc1`, the Potency was greater than 92 µM.

Regarding `Cc1ccc(C)c(OCCCC(C)(C)C(=O)O)c1`, the Potency was greater than 92 µM.

As to `CS(=O)(=O)OCCCCOS(C)(=O)=O`, the Potency was greater than 92 µM.

Take `Cc1cc(O)c2c(c1)C(=O)c1cc(O)cc(O)c1C2=O`: the Potency was 35 µM (active).

As to `NS(=O)(=O)c1cc(C(=O)O)c(NCc2ccco2)cc1Cl`, the Potency is greater than 92 µM.

For the compound `CCc1nc(N)nc(N)c1-c1ccc(Cl)cc1`, the Potency was 25.6 µM (active).

For `COC(=O)[C@H](Cc1ccccc1)NC(=O)[C@@H](N)CC(=O)O` (H-Asp-Phe-OMe), the Potency is greater than 92 µM.

Take `CN(C)c1ccc2nc3ccc(=[N+](C)C)cc-3sc2c1`: the Potency is 10.9 µM (active).
